Our source for the outcome and AC50 values is PubChem BioAssay (EPA / NIEHS).

Results filed as inconclusive are left out. Calls of active or inactive are those of the source. Rule for the calls: active = hit-call score of the fitted dose curve at least 0.9, where 1 is the maximum; inconclusive = response in the unintended direction; inactive = score below 0.9.

Test [1] can be described thus: Tanguay_ZF_120hpf_YSE_legacy: (Legacy) Oregon State University Tanguay Lab 120 Hour Post-fertilization zebrafish Assay for Yolk Sac Edema (AID 2283634). The essentials:
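Presence or absence of yolk sac edema was recorded at 120 hpf in surviving larvae. These were wild-type Tropical 5D embryos, chorion removed at 4 hpf, held in static exposure at 28C from 6 hpf with 0.64% DMSO vehicle.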

Test [2] can be described thus: Tanguay_ZF_120hpf_AXIS_legacy: (Legacy) Oregon State University Tanguay Lab 120 Hour Post-fertilization zebrafish Assay for Body Axis Malformation (AID 2283635).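 For AC50: potency for an increased fraction of larvae scored with body axis malformation.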 The gist of the method:
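Binary scoring of axis defects at 120 hpf under brightfield, fitted positive versus DMSO. Tropical 5D embryos, chorion removed by pronase at 4 hpf, were singly exposed in sealed, dark plates at 28C from 6 hpf; DMSO 0.64% final.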

Test [3] in a line: Tanguay_ZF_120hpf_EYE_legacy: (Legacy) Oregon State University Tanguay Lab 120 Hour Post-fertilization zebrafish Assay for Eye Malformation (AID 2283636).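 Note: binary presence or absence of eye malformation scored by brightfield in 120 hpf larvae.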 The essentials: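 Dechorionated Tropical 5D zebrafish embryos, one per well from 6 hpf, static exposure to 120 hpf at 28C, 0.64% DMSO. Eye malformation scored present/absent by brightfield; dead embryos not scored.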
Test [4] is described as follows: Tanguay_ZF_120hpf_SNOU_legacy: (Legacy) Oregon State University Tanguay Lab 120 Hour Post-fertilization zebrafish Assay for Snout Malformation (AID 2283637). The gist of the method: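 Dechorionated tropical 5D wild-type zebrafish embryos exposed statically from 6 to 120 hpf at 28C, one per well, in 0.64% DMSO. Snout malformation scored as present/absent by brightfield at 120 hpf; dead embryos not scored.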

The nature of test [5]: Tanguay_ZF_120hpf_JAW_legacy: (Legacy) Oregon State University Tanguay Lab 120 Hour Post-fertilization zebrafish Assay for Jaw Malformation (AID 2283638). The essentials:
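Binary jaw-malformation call at 120 hpf by brightfield microscopy. Embryos (Tropical 5D strain, chorion removed at 4 hpf) were dosed statically at 6 hpf, one per well, at 28C with 0.64% DMSO. Embryos that died were not scored.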

Test [6] in a line: Tanguay_ZF_120hpf_OTIC_legacy: (Legacy) Oregon State University Tanguay Lab 120 Hour Post-fertilization zebrafish Assay for Otic Vesicle Malformation (AID 2283639). The gist of the method: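 Otic vesicle malformation is read as a yes/no morphology call at 120 hpf. Exposure is static at 28C with 0.64% (vol/vol) DMSO; embryos that die are excluded from non-mortality endpoints.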

The nature of test [7]: Tanguay_ZF_120hpf_PE_legacy: (Legacy) Oregon State University Tanguay Lab 120 Hour Post-fertilization zebrafish Assay for Pericardial Edema (AID 2283640).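 For AC50: potency for increased incidence of pericardial edema versus DMSO baseline.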 The essentials: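 Scoring was binary, by brightfield microscopy at 120 hpf, and skipped where mortality occurred. Wild-type embryos were kept under sealed, foil-covered static exposure at 28C in 0.64% (vol/vol) DMSO.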
The nature of test [8]: Tanguay_ZF_120hpf_MORT_legacy: (Legacy) Oregon State University Tanguay Lab 120 Hour Post-fertilization zebrafish Assay for Mortality (AID 2283633). The essentials:
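Static waterborne exposure from 6 to 120 hpf at 28C of single dechorionated wild-type (5D) embryos per well, 0.64% DMSO final. Death recorded present/absent by brightfield at 24 and 120 hpf.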

The nature of test [9]: Tanguay_ZF_120hpf_BRAI_legacy: (Legacy) Oregon State University Tanguay Lab 120 Hour Post-fertilization zebrafish Assay for Brain Malformation (AID 2283641). The essentials: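 Binary brightfield scoring of brain malformation at 120 hpf in Tropical 5D larvae held under static exposure at 28C (0.64% v/v DMSO), non-mortality endpoints skipped if dead. Positive control: 5uM trimethyltin chloride; fit versus DMSO.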

Test [10] in a line: Tanguay_ZF_120hpf_SOMI_legacy: (Legacy) Oregon State University Tanguay Lab 120 Hour Post-fertilization zebrafish Assay for Somite Malformation (AID 2283647). The gist of the method: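 Binary somite-defect scoring at 120 hpf, omitted for embryos that died, in wild-type (Tropical 5D) zebrafish with chorion removed by pronase at 4 hpf; static exposure began 6 hpf, single embryos per well, 28C, 0.64% DMSO; fitted positive versus DMSO.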

Regarding `CNC(=O)CSP(=S)(OC)OC`, the outcome in [1], in test [2], in [3], in test [4], in test [5] and in test [6] was inactive. Also, in [7], the call was inactive.

Consider `COP(=S)(OC)Oc1ccc([N+](=O)[O-])cc1`, for which the result in [8], in test [1], in [2], in test [3], in test [4] and in test [5] was inactive. The compound was classed as inactive in test [6], in test [7], in [9] and in test [10].

For the compound `COc1nn(CSP(=S)(OC)OC)c(=O)s1`, the call in test [1], in test [2], in test [3], in [4], in [5] and in test [6] was inactive. The result in test [7], in [9] and in test [10] was inactive.

As for `Cc1[nH]c(=O)n(C(C)(C)C)c(=O)c1Cl`, the result in test [1], in test [3], in test [4], in test [5], in test [6] and in test [7] was inactive. The call in test [9] and in test [10] was inactive.

For the compound `CCc1ccc(C(=O)NN(C(=O)c2cc(C)cc(C)c2)C(C)(C)C)cc1`, the compound was classed as inactive in test [2], in [3], in test [4], in [5], in test [6] and in [9].

`O=C(O)COc1ccc(Cl)cc1Cl`: the outcome in [1], in [2], in test [4], in test [5], in test [6] and in test [7] was inactive. Further, in test [9], the compound was called inactive.

Turning to `CCC(C)(C)C(=O)OC1=C(c2ccc(Cl)cc2Cl)C(=O)OC12CCCCC2`, the compound was classed as inactive in test [1], in test [2], in [3], in test [4], in [5] and in test [6]. Also, the compound was classed as inactive in test [7] and in test [10].

As for `CC1(C)C(C=C(Cl)Cl)C1C(=O)OC(C#N)c1ccc(F)c(Oc2ccccc2)c1` (stereo not drawn), the compound was called inactive in [1], in test [2], in test [3], in test [4], in [5] and in [7]. Further, in test [9], the call was inactive.

Turning to `CCC(C)Nc1c([N+](=O)[O-])cc(C(C)(C)C)cc1[N+](=O)[O-]` (stereo not drawn), the outcome in test [1], in [2], in [3], in test [4], in [5] and in test [6] was inactive. The call in [7] and in [10] was inactive.

Consider `CCOCN(C(=O)CCl)c1c(C)cccc1CC`, for which the AC50 in test [2] was 39 µM (active). Moreover, the result in test [4], in [5], in test [6], in test [7], in test [9] and in test [10] was inactive.

With `CCN(CC)C(=O)SCc1ccc(Cl)cc1`, the result in test [1], in test [2], in [4], in test [5], in test [7] and in test [9] was inactive. Also, the result in test [10] was inactive.

With `C#CCN1C(=O)COc2cc(F)c(N3C(=O)C4=C(CCCC4)C3=O)cc21`, the result in test [1], in [2], in test [3], in [4], in test [5] and in test [6] was inactive. In addition, the outcome in test [7], in [9] and in test [10] was inactive.

As for `COP(=O)(OC)OC=C(Cl)Cl`, the result in test [1], in [2], in [3], in [4], in test [6] and in test [7] was inactive. Further, the result in test [9] and in [10] was inactive.

For `CNC(=O)Oc1ccccc1OC(C)C`, the result in test [1], in test [2], in test [4], in [5], in [6] and in test [7] was inactive. Also, in [9], the outcome was inactive.

Take `OCCOc1ccccc1`: the outcome in test [1], in [2], in [4], in [5], in [7] and in [9] was inactive. In addition, in test [10], the compound was called inactive.

For the compound `O=[N+]([O-])/N=C1\NCCN1Cc1ccc(Cl)nc1`, the outcome in [1], in test [2], in test [3], in [4], in test [5] and in test [6] was inactive. Also, the compound was called inactive in test [7], in [9] and in test [10].

For `CC(C)OC(=O)Nc1cccc(Cl)c1`, the compound was called inactive in [1], in test [2], in [3], in test [6] and in [10]. The AC50 in test [4] was 34.2 µM (active); in test [7], 37.7 µM (active); in test [9], 39.5 µM (active).

Turning to `CCCN(CCC)c1c([N+](=O)[O-])cc(C(F)(F)F)cc1[N+](=O)[O-]`, the result in test [1], in [2], in [3], in test [4], in test [5] and in test [10] was inactive.

For `CC(C)N(C(=O)COc1nnc(C(F)(F)F)s1)c1ccc(F)cc1`, the compound was called inactive in test [1], in test [3], in test [4], in test [5], in test [7] and in test [10].

For `Oc1cc(Cl)ccc1Oc1ccc(Cl)cc1Cl`, the result in test [1], in test [2], in [3], in test [4], in test [5] and in test [6] was inactive. Besides, the compound was classed as inactive in test [7], in [9] and in test [10].

`O=C(NC(=O)c1c(F)cccc1F)Nc1ccc(OC(F)(F)C(F)OC(F)(F)F)c(Cl)c1` (stereo not drawn): the outcome in test [1], in [3], in test [4], in test [5], in test [6] and in test [7] was inactive. Moreover, in test [10], the call was inactive.

As for `CNC(=O)Oc1cccc(N=CN(C)C)c1`, the result in [2], in test [3], in test [5], in [6], in test [7] and in test [9] was inactive. In test [10], the compound was classed as inactive.

As for `N#Cc1c(Cl)c(Cl)c(Cl)c(C#N)c1Cl`, the call in [2], in [3], in test [4], in test [5], in [6] and in test [7] was inactive. For the same compound, the compound was called inactive in test [9] and in [10].

For the compound `CC1(c2ccc(Oc3ccccc3)cc2)OC(=O)N(Nc2ccccc2)C1=O` (stereo not drawn), the compound was called inactive in [1], in test [2], in [3], in test [4], in [5] and in [6]. Also, in [9], the compound was called inactive.

Take `Clc1ccccc1-c1nnc(-c2ccccc2Cl)nn1`: the outcome in test [1], in test [2], in test [3], in [5], in test [6] and in test [9] was inactive.

By AC50 is commonly meant the concentration giving half of the maximal activity seen.
